# Laboratory results published in PubChem BioAssay AID488969 (Vanderbilt High Throughput Screening Facility, 2010).
# The full ranking holds about 110,000 compounds; the median of “z-score” is about -0.1, and the highest 2% start at about 2. Only a selection was taken, and the highest values are over-represented in it overall. Active and inactive are the calls of the source.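 How the source made its calls: active means z-score in the third read window above 3 or below -3; inactive means the rest.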
# Biological target: Metabotropic glutamate receptor 8 (Rattus norvegicus) (UniProt P70579)
# Experiment: rat mGluR8 modulators via GIRK flux, primary screen, cell-based, thallium flux, HTS (AID 488969)
# Conditions: HEK293 rat mGluR8, GIRK (G protein-gated inwardly rectifying potassium channel) thallium flux, FluoZin2; at 10 µM; stronger effect = higher value
# Metabotropic glutamate receptor 8 (Rattus norvegicus), sequence (P70579 whole entry, looked up): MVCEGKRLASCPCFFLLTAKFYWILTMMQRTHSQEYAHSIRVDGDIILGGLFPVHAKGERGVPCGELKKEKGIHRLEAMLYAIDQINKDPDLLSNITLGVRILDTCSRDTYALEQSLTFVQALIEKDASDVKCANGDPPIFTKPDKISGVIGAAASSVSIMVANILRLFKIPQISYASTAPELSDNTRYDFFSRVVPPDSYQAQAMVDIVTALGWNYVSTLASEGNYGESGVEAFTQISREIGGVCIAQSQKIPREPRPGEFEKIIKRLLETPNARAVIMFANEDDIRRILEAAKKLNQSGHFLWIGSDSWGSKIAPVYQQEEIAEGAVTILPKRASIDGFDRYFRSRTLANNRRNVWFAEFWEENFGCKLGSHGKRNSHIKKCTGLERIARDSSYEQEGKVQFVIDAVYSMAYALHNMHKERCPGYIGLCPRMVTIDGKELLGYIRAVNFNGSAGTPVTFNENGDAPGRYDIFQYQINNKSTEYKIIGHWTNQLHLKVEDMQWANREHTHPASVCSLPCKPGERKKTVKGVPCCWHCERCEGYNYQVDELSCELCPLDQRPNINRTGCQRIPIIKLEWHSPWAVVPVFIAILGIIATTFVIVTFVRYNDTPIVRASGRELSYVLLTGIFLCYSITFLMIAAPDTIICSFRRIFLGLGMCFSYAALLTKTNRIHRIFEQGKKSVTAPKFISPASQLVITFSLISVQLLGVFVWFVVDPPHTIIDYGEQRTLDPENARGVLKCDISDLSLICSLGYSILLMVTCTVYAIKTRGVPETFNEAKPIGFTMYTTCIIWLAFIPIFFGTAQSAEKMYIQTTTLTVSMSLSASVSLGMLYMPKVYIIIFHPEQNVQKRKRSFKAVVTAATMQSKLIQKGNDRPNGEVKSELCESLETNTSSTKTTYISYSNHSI
row,Structure (SMILES),z-score
1,Cc1cc(C=C2C(=O)N(C)C(=S)N(C)C2=O)c(C)n1C1CCCCC1,-0.45
2,CN1CCN(Cc2nnc3n2-c2ccc(Cl)cc2C(c2ccccc2)=NC3)CC1,-0.238
3,CC(=O)OC1C2CCC1C(N1CCCC1)CC2 (configuration not stated),-0.278
4,Cc1cc(C=C2C(=O)NC(=S)NC2=O)c(C)n1-c1ccc2c(c1)OCO2,-0.495
5,CC(C)CCn1c(=O)c(C(=O)Nc2ccccc2S(N)(=O)=O)c(O)c2ccccc21,2
6,COc1cccc(-n2c(O)c(C=NCc3ccc4c(c3)OCO4)c(=O)[nH]c2=O)c1,-0.566
7,CN(C)CC1CSCCC1(O)c1ccccc1 (configuration not stated),0.409
8,CCCCc1nc(N2CCNCC2)c(C#N)c2c1CSC(C)(C)C2,2.01
9,O=c1c(C=NCCN2CCNCC2)c(O)n(C2CCCCC2)c(=O)n1C1CCCCC1,2.42
10,O=c1[nH]c(=O)n(Cc2ccccc2)c(O)c1C=Nc1ccc(CN2CCOCC2)cc1,-0.0494
11,O=C(Cn1c(=S)[nH]c2ccccc2c1=O)N1CCC2(CC1)OCCO2,0.264
12,COC(=O)C(O)(c1ccc(N=Cc2ccccc2O)c(C)c1)C(F)(F)F (configuration not stated),0.286
13,O=C(NC(Cc1ccccc1)C(=O)N1CCC2(CC1)OCCO2)C1CCCCC1 (configuration not stated),0.317
14,Clc1ccc2c(c1)C(c1ccccc1Cl)=NCc1nncn1-2,1.46
15,COC(=NC1CCCCC1)C(O)c1c[nH]c2ccccc12 (configuration not stated),-0.119
16,O=C(C1CCCN(c2nnc(-n3cccc3)s2)C1)N1CCC2(CC1)OCCO2 (configuration not stated),0.546
17,CCC(=O)OC1(c2cccc(C)c2)CC(C)N(C)CC1C (configuration not stated),0.852
18,O=C(Nc1ccc(Cl)cc1)O/N=C(\c1ccccc1)c1ccccn1,-0.375
19,O=C(c1cc2nc(-c3ccccc3)cc(-c3ccccc3)n2n1)N1CCC2(CC1)OCCO2,-0.525
20,O=[N+]([O-])c1ccc(C2[C@H]3C(c4ccccc4)=NC4(CCCCC4)N23)cc1 (some centres not stated),-0.0546
21,CC(=NCC1CCCO1)c1c(O)n(-c2ccccc2)c(=O)[nH]c1=O (configuration not stated),0.0257
22,CNCC(O)c1cccc(OC(=O)c2ccccc2C)c1 (configuration not stated),2.34
23,N=Cc1c(O)n(-c2cccc(Cl)c2)c(=O)[nH]c1=O,0.745
24,CCOC(=O)C1=C(NC(=S)NC(=O)c2ccccc2)c2ccccc2CC12CCCC2,2.46

row,Structure (SMILES),z-score
1,Cc1noc(C)c1C(=O)N1CCC2(CC1)OCCO2,-0.294
2,O=c1[nH]c(=O)n(C2CCCCCC2)c(O)c1C=NC1CCN(Cc2ccccc2)CC1,-0.182
3,Cc1nn(C2CCOC(C)(C)C2)c2c1C(c1ccc(OC(C)C)cc1)SCC(=O)N2 (configuration not stated),-0.843
4,CN1/C(=C\C=C\C2=[N+](C)c3ccc4ccccc4c3C2(C)C)C(C)(C)c2ccccc21,5.85 (active)
5,Clc1ccc2c(c1)C(c1ccccc1Cl)=NCc1nnc(N3CCN(CCSc4ccccc4)CC3)n1-2,-0.487
6,Cn1cccc1/C=C1/C(=O)NC(=O)N(Cc2ccccc2)C1=O,-0.709
7,CCOC(=O)c1c(C)n(CCOC)c2ccc(O)cc12,0.821
8,CCCCN1C(=O)/C(=C/C=C/c2ccco2)C(=O)NC1=S,0.136
9,NC12CN3CN(CN(C3)C1)C2 (tested in a mixture with another compound),-0.55
10,Cn1cccc1CNCCc1ccccc1,6.88 (active)
11,N#Cc1c(Cl)nc(Cl)c2c1CCN(Cc1ccccc1)C2,-0.608
12,CCCCn1c(C)c(C(=O)OCC)c2c(CN3CCOCC3)c(O)ccc21,4.12 (active)
13,Oc1ccc(C2NCc3ccccc3-n3cccc32)cc1Cl (configuration not stated),1.68
14,CNC(=O)OCCc1n(C)cc[n+]1C,-0.193
15,O=C(c1ccc2c(c1)ncn2C1CCCCCC1)N1CCC2(CC1)OCCO2,-0.0497
16,CCCCCSc1cc(OC)c(CCN)cc1OC,1.67
17,C=CCn1c(O)c(/C=C2/C=CC=N2)c(=O)[nH]c1=O,-0.219
18,CCS(=O)(=O)N1CCCC(C(=O)N2CCC3(CC2)OCCO3)C1 (configuration not stated),0.0065
19,c1ccc(CNCCc2ccc3c(c2)OCO3)nc1,-0.496
20,OCC12CO[C@@H]3c4ccccc4[C@H](OC1)N32 (some centres not stated),-0.0926
21,CCN1C(=O)C(=Cc2cc(C)n(C3CC3)c2C)C(=O)N(CC)C1=S,-0.0808
22,CC(=O)Nc1ccc(OC(=O)c2ccccc2N)cc1,0.06
23,COC(=O)C(O)(c1ccc(NC(=S)NC(=O)c2ccccc2)cc1)C(F)(F)F (configuration not stated),0.443
24,CN1CCN(Cc2ccc(Br)s2)CC1,0.759

row,Structure (SMILES),z-score
1,Cn1cc(C(=O)Cc2ccccc2)c2ccccc21,0.166
2,CCCCCn1c(=O)c(C(=O)NCc2ccncc2)c(O)c2ccccc21,-1.2
3,CCC(=NCCCN(CC)CC)c1c(O)n(C2CCCCC2)c(=O)[nH]c1=O,-0.25
4,CN(C)P1(N(C)C)=Nc2c(c(N)nn2C)C(c2ccccc2)=N1,1.2
5,COc1cc(C2NCc3ccccc3-n3cccc32)ccc1O (configuration not stated),1.55
6,O=C(COC(=O)Cc1ccccc1)NC12CC3CC(CC(C3)C1)C2,-0.0902
7,Cc1nn(Cc2ccccc2)c(C)c1C=C1C(=O)NC(=S)NC1=O,-0.287
8,CC1(C)CN2C(c3ccc(Cl)cc3)N2C1 (configuration not stated),0.161
9,N=c1c[n+](CC23CC4CC(CC(C4)C2)C3)[n-]o1,2.09
10,O=C1C2CCCN2C(c2ccc(Cl)cc2)N1c1ccccn1 (configuration not stated),2.77
11,CCN(c1ccc(C(O)(C(=O)OC)C(F)(F)F)cc1)S(=O)(=O)c1ccc(C)cc1 (configuration not stated),1.21
12,Cc1ccc(OP(=O)(NCc2ccccc2)Oc2ccc(C)cc2)cc1,-0.00664
13,CCCCN1C(=N)C(CC)(CC)C(=O)NC1=O,-0.0121
14,CCC(C)c1ccc(N2C(=O)NC(=O)/C(=C/c3cccn3CCOc3ccc(C)cc3)C2=O)cc1 (configuration not stated),0.272
15,O=C(NC(Oc1ccccc1)C(Cl)(Cl)Cl)c1ccccc1 (configuration not stated),-0.149
16,CC(=NCCC(c1ccccc1)c1ccccc1)c1c(O)n(C)c(=O)n(C)c1=O,-0.488
17,CCOP(=O)(OCC)C(C)(C)NC(=O)C(Cl)(Cl)Cl,0.176
18,c1cc2c(cc1CCNC1C3CC4CC(C3)CC1C4)OCO2 (configuration not stated),2.3
19,O=C(c1cc([N+](=O)[O-])ccc1N1CCNCC1)N1CCOCC1,-0.253
20,N#Cc1ccc(N2CCNCC2)c(F)c1,0.268
21,CC1(C)CN=C(Nc2ccc(F)c(F)c2)S1,-0.117
22,COc1ccc(CC2C(=O)NC(=O)NC2=O)c(OC)c1,13.6 (active)
23,O=C(CN1CCOCC1)c1cccc2ccccc12,-0.17
24,O=C(COc1ccccc1)c1cn(Cc2ccccc2)c2ccccc12,-0.418

row,Structure (SMILES),z-score
1,CC(C)OC12Oc3ccccc3C=C1N1CCC2CC1 (configuration not stated),1.77
2,CC(=NCC1CCCO1)c1c(O)n(-c2ccc(C)cc2)c(=O)[nH]c1=O (configuration not stated),2.68
3,CC(C)Oc1cc(-n2c(=S)[nH]c3ccccc3c2=O)c(Cl)cc1Cl,12.9 (active)
4,CN(C)CCOC(=O)c1cn(Cc2ccccc2)c2ccccc12,2.01
5,O=C(c1cc2ccccc2oc1=O)N1CCC2(CC1)OCCO2,0.602
6,CCN1CCN(c2ncnc3ccc(Br)cc23)CC1,0.327
7,O=C(c1ccccc1F)c1cn(Cc2ccccc2)c2ccccc12,-0.253
8,CCOC(=O)C1=C(N)OC(C)=C(C(=O)OCCOC)C12C(=O)Nc1ccccc12 (configuration not stated),0.399
9,OC(c1ccccc1)(c1ccccc1)c1ccncc1,-0.0666
10,COc1ccc(CC2C(=O)NC(=O)N(c3ccccc3)C2=O)c(OC)c1 (configuration not stated),0.821
11,O=C(CN1C(=O)CN=C(c2ccccc2Cl)c2cc(Cl)ccc21)NCc1ccco1,2.98
12,COc1ccc(CCN(C)Cc2c(F)cccc2F)cc1OC,0.419
13,CN(C)C(=O)Oc1ccc(OC(=O)N(C)C)cc1,0.415
14,Cc1ccc(C(O)(C(=O)NNC(=O)CN2CCN(C)CC2)c2ccc(C)cc2)cc1,-0.00637
15,CCCCCCCSc1cc(OC)c(CCNC)cc1OC,2.15
16,Cc1[nH]c2c(Cl)cccc2c1CCN,0.371
17,CCN1C(=O)C(=C/C=C/c2ccco2)C(=O)N(CC)C1=S,-0.628
18,CCS(=O)(=O)NCc1nnc2n1-c1ccc(Cl)cc1C(c1ccccc1)=NC2,-0.148
19,Cc1nn(Cc2ccccc2)c(Cl)c1C(=O)OC(C)C(=O)Nc1ccc(F)cc1Cl (configuration not stated),0.0724
20,Nc1c(C(=O)OCc2ccccc2)c2nc3ccccc3nc2n1Cc1cccs1,0.248
21,O=c1c(C=NCc2cccs2)c(O)n(C2CCCCC2)c(=O)n1C1CCCCC1,-0.421
22,O=C(O)C1(c2ccc(Cl)cc2)CCC1,-0.279
23,CCOc1ccc(Br)c(C2(O)CC(C)N(C)CC2C)c1 (configuration not stated),2.44
24,COc1ccccc1N(CC(=O)NC1CCCCC1)C(=O)c1cnn(C(C)C)c1,0.21

row,Structure (SMILES),z-score
1,CC12CCCCC1=[N+]([O-])CN2O (configuration not stated),0.377
2,c1ccc(C2NCc3ccccc3-n3cccc32)cc1 (configuration not stated),-0.239
3,O=C(Cc1ccccc1)N1CCN(C/C=C/c2ccccc2)CC1,3.68 (active)
4,N#Cc1cc(F)c(N2CCNCC2)cc1Cl,2.17
5,CCNC(=O)C1OC(n2cnc3c(N)ncnc32)C(O)C1O (configuration not stated),2
6,CN1CCCC1C(O)(c1ccccc1)c1ccccc1 (configuration not stated),-0.0177
7,S=C1CN=C(c2ccccc2Cl)c2cc(Cl)ccc2N1,14.6 (active)
8,CNC(=O)OCCc1nccn1C,3.02 (active)
9,O=C(C1CC(c2ccc(Cl)c(Cl)c2)=NO1)N1CCC2(CC1)OCCO2 (configuration not stated),0.509
10,CCCCn1c(O)c(C(C)=NCCCn2ccnc2)c(=O)[nH]c1=O,2.03
11,CCC(CC)C1C(C#N)=C(N)Oc2c1c(=O)oc1ccccc21 (configuration not stated),-0.103
12,CCN1CCN(CC(=O)c2c(C)n(Cc3ccccc3)c3ccc(OC)cc23)CC1,0.191
13,CON(C)C(=O)Nc1ccc(Cl)cc1,0.516
14,CSCc1nnc2n1-c1ccc(Cl)cc1C(c1ccccc1)=NC2,-0.724
15,CCCCn1c(O)c(C(C)=NCCCN(C)C)c(=O)[nH]c1=O,0.319
16,O=C(COc1ccc(Cl)cc1)N1CCN(C/C=C/c2ccccc2)CC1,-0.0408
17,CCOC(=O)c1c(C)n(CCN2CCN(C)CC2)c2ccc(OC)cc12,1.21
18,CC/C(=N\Nc1cccc2ccccc12)c1c(O)[nH]c(=O)[nH]c1=O,-0.114
19,CCOc1cc(C2NCc3ccccc3-n3cccc32)ccc1O (configuration not stated),1.71
20,Cc1cc(C(=O)N2CCC3(CC2)OCCO3)cs1,0.652
21,CCC(=NCc1ccc(F)cc1)c1c(O)n(C)c(=O)n(C)c1=O,-0.274
